Numbering of substitutions follows the chain as printed; changes in the protein carry UniProt numbers. The full ranking holds about 16,000 sequences; the median of “ka relative to ugcaugu” is about 0.096, and the highest 2% start at about 0.35. The full list was thinned out, with the highest values kept by preference.
T1: RBFOX1 RRM RbFoxmut (Fox-RRM*) (Homo sapiens, UniProt Q9NWB1 109-208, R118D;E147R;N151S;E152T)
T1 sequence: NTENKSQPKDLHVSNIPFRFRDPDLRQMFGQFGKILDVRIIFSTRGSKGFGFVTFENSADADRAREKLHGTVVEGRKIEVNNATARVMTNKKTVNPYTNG

B1: UUACGGC (DNA:RNA)
RNA: GGGAGACCGGAAUUCAGAUUGUCCUUACGGCUUAAAUCCCGUCGUAGCCACCA
DNA 1: CAATCTGAATTCCGGTCTCCC
DNA 2: TGGTGGCTACGACGGGATT
B2: UUCGUUU (DNA:RNA)
RNA: B1 RNA with A27C, C28G, G29U, G30U, C31U
DNA 1: CAATCTGAATTCCGGTCTCCC
DNA 2: TGGTGGCTACGACGGGATT
B3: AAGUGAC (DNA:RNA)
RNA: B1 RNA with U25A, U26A, A27G, C28U, G30A
DNA 1: CAATCTGAATTCCGGTCTCCC
DNA 2: TGGTGGCTACGACGGGATT
B4: GAUGAAA (DNA:RNA)
RNA: GGGAGACCGGAAUUCAGAUUGUCCGAUGAAAUUAAAUCCCGUCGUAGCCACCA
DNA 1: CAATCTGAATTCCGGTCTCCC
DNA 2: TGGTGGCTACGACGGGATT
B5: ACAUGUU (DNA:RNA)
RNA: B1 RNA with U25A, U26C, C28U, G30U, C31U
DNA 1: CAATCTGAATTCCGGTCTCCC
DNA 2: TGGTGGCTACGACGGGATT
B6: CCGCCUC (DNA:RNA)
RNA: B1 RNA with U25C, U26C, A27G, G29C, G30U
DNA 1: CAATCTGAATTCCGGTCTCCC
DNA 2: TGGTGGCTACGACGGGATT
B7: GUGAUUG (DNA:RNA)
RNA: B4 RNA with A26U, U27G, G28A, A29U, A30U, A31G
DNA 1: CAATCTGAATTCCGGTCTCCC
DNA 2: TGGTGGCTACGACGGGATT
B8: GUCGUGA (DNA:RNA)
RNA: B4 RNA with A26U, U27C, A29U, A30G
DNA 1: CAATCTGAATTCCGGTCTCCC
DNA 2: TGGTGGCTACGACGGGATT
B9: GGUGAUU (DNA:RNA)
RNA: B4 RNA with A26G, A30U, A31U
DNA 1: CAATCTGAATTCCGGTCTCCC
DNA 2: TGGTGGCTACGACGGGATT
B10: GGUGUGA (DNA:RNA)
RNA: B4 RNA with A26G, A29U, A30G
DNA 1: CAATCTGAATTCCGGTCTCCC
DNA 2: TGGTGGCTACGACGGGATT
B11: UUGACUG (DNA:RNA)
RNA: B1 RNA with A27G, C28A, G29C, G30U, C31G
DNA 1: CAATCTGAATTCCGGTCTCCC
DNA 2: TGGTGGCTACGACGGGATT
B12: GUGAUCG (DNA:RNA)
RNA: B4 RNA with A26U, U27G, G28A, A29U, A30C, A31G
DNA 1: CAATCTGAATTCCGGTCTCCC
DNA 2: TGGTGGCTACGACGGGATT
B13: GUGAUUC (DNA:RNA)
RNA: B1 RNA with U25G, A27G, C28A, G29U, G30U
DNA 1: CAATCTGAATTCCGGTCTCCC
DNA 2: TGGTGGCTACGACGGGATT
B14: GUGACUG (DNA:RNA)
RNA: B4 RNA with A26U, U27G, G28A, A29C, A30U, A31G
DNA 1: CAATCTGAATTCCGGTCTCCC
DNA 2: TGGTGGCTACGACGGGATT
B15: GUGACCG (DNA:RNA)
RNA: B4 RNA with A26U, U27G, G28A, A29C, A30C, A31G
DNA 1: CAATCTGAATTCCGGTCTCCC
DNA 2: TGGTGGCTACGACGGGATT
B16: GGUGAUG (DNA:RNA)
RNA: B4 RNA with A26G, A30U, A31G
DNA 1: CAATCTGAATTCCGGTCTCCC
DNA 2: TGGTGGCTACGACGGGATT
B17: GCGUGAA (DNA:RNA)
RNA: B4 RNA with A26C, U27G, G28U, A29G
DNA 1: CAATCTGAATTCCGGTCTCCC
DNA 2: TGGTGGCTACGACGGGATT
B18: GUGAAUC (DNA:RNA)
RNA: B4 RNA with A26U, U27G, G28A, A30U, A31C
DNA 1: CAATCTGAATTCCGGTCTCCC
DNA 2: TGGTGGCTACGACGGGATT
B19: ACCUAUU (DNA:RNA)
RNA: B4 RNA with G25A, A26C, U27C, G28U, A30U, A31U
DNA 1: CAATCTGAATTCCGGTCTCCC
DNA 2: TGGTGGCTACGACGGGATT
B20: GCUCCGG (DNA:RNA)
RNA: B4 RNA with A26C, G28C, A29C, A30G, A31G
DNA 1: CAATCTGAATTCCGGTCTCCC
DNA 2: TGGTGGCTACGACGGGATT

Target: T1, RBFOX1 RRM RbFoxmut (Fox-RRM*)
Test: EMSA; HiTS-Eq, 1 nM pool, 10 min; buffer printed only for the single-RNA assays: 10 mM Tris pH 7.5, 150 mM NaCl, 3.4 mM EDTA, 0.001% NP-40, 30 C
Conditions: tags: His6 N-terminal (pET28a); label: 5' 32P
In short: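 Purified RbFox RRM, wild type or mutant, was incubated for 10 min in 50 µL with 1 nM of a 5′-radiolabelled RNA pool carrying 7 randomized nucleotides, whose flanks were annealed to DNA oligonucleotides, over a series of increasing protein concentrations. Unbound RNA was resolved on 8% native PAGE, cut out, reverse-transcribed, barcoded by PCR and sequenced on an Illumina HiSeq 2500. Relative association constants were derived from changes in read counts for each RNA species versus the control reaction and normalised to the cognate motif.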

For B1, which binding signal is on record?
The binding signal was 0.0823 KA relative to UGCAUGU.

With B2 as the binder, how does the binding signal read?
Its binding signal is 0.112 KA relative to UGCAUGU.

Which binding signal does the source give for B3 here?
The binding signal was 0.0758 KA relative to UGCAUGU.

With B4 as the binder, how does the binding signal read?
The binding signal was 0.0758 KA relative to UGCAUGU.

With B5 as the binder, how does the binding signal read?
Its binding signal is 0.127 KA relative to UGCAUGU.

Which binding signal does the source give for B6 here?
Its binding signal is 0.0617 KA relative to UGCAUGU.

For B7, which binding signal is on record?
Its binding signal is 0.454 KA relative to UGCAUGU.

With B8 as the binder, how does the binding signal read?
The binding signal was 0.126 KA relative to UGCAUGU.

With B9 as the binder, how does the binding signal read?
The binding signal was 0.0776 KA relative to UGCAUGU.

With B10 as the binder, how does the binding signal read?
Its binding signal is 0.112 KA relative to UGCAUGU.

Which binding signal does the source give for B11 here?
The binding signal was 0.243 KA relative to UGCAUGU.

B12 was tested. Which binding signal did it give?
Its binding signal is 0.32 KA relative to UGCAUGU.

Which binding signal does the source give for B13 here?
Its binding signal is 0.159 KA relative to UGCAUGU.

For B14, which binding signal is on record?
The binding signal was 0.387 KA relative to UGCAUGU.

For B15, which binding signal is on record?
The binding signal was 0.162 KA relative to UGCAUGU.

For B16, which binding signal is on record?
The binding signal was 0.412 KA relative to UGCAUGU.

For B17, which binding signal is on record?
The binding signal was 0.119 KA relative to UGCAUGU.

With B18 as the binder, how does the binding signal read?
Its binding signal is 0.42 KA relative to UGCAUGU.

B19 was tested. Which binding signal did it give?
The binding signal was 0.107 KA relative to UGCAUGU.

B20 was tested. Which binding signal did it give?
Its binding signal is 0.0646 KA relative to UGCAUGU.

Reference: article PMC9911399, “Two distinct binding modes provide the RNA-binding protein RbFox with extraordinary sequence specificity”
